PubChem BioAssay (EPA / NIEHS)
“And” between values parts separate entries of the source, which are not always exact repeats. Equal entries are not always repeated. The source made the active and inactive calls. The calls were made as follows: active = hit-call score of the fitted dose curve at least 0.9, where 1 is the maximum; inactive = score below 0.9.

Read-out: Basic fibroblast growth factor (bFGF), FGF2 (gene 2247)
Assay: BSK_MyoF_bFGF: BioMAP Diversity Plus: MyoF Assay for Basic fibroblast growth factor (bFGF) Biomarker Activity (AID 2284246)
Conditions: primary human lung fibroblasts
Procedure: BSK_MyoF is a cell-based, multiplexed-readout assay that uses lung fibroblasts, a human […] primary cell, with measurements taken at 24 hours after chemical dosing in a microplate: 96-well plate.BSK_MyoF_bFGF is an assay component measured in the BSK_MyoF assay. It measures bFGF antibody related to regulation of gene expression using ELISA technology.Data from the assay component BSK_MyoF_bFGF was analyzed at the endpoint, BSK_MyoF_bFGF, in the positive analysis fitting direction relative to DMSO as the negative control and baseline of activity. Using a type of binding reporter, gain or loss-of-signal activity can be used to understand protein changes. To generalize the intended target to other relatable targets, this assay endpoint is annotated to the 'growth factor' intended target family, where the subfamily is 'basic fibroblast growth factor '.
The levels of cell surface (or secreted, indicated by the prefix "s") biomarker endpoints were measured by ELISA. Overt cytotoxicity to cells in confluent adherent cultures (all systems other than the BT system) was assessed by measuring total protein levels using sulforhodamine B (SRB) staining in parallel cultures at the time of biomarker measurements, indicated as SRB endpoints. For proliferation assays for adherent cell types, individual cell types are cultured at sub-confluence and relative cell numbers quantified by SRB staining at time points optimized for each system (48 h: 3C and CASM3C systems; 72 h: BT and HDF3CGF systems; 96 h: SAg system). SRB was performed by staining cells with 0.1% SRB after fixation with 10% TCA and reading wells at 560 nm.Viability and proliferation of PBMC (T cells) was quantified by Alamar Blue reduction for the SAg and BT systems. For PBMC viability (referred to as PBMC Cytotoxicity within the assay endpoint names), cells were plated (75,000/well in a 96-well plate) and then chemical samples added for 1 h before addition of activators, SEB and TSST-1 (20 ng/mL final concentration each). Cells were incubated for 90 h. Then, Alamar Blue (20 uL/well) (Invitrogen, Cat DAL1100) was added for 6 h, and the plates were read with a fluorescence microplate reader at 546/580 nm (excitation/emission). For PBMC proliferation, cells were plated and activated as above but incubated for only 16 h prior to addition of Alamar Blue. Plates were read after 6 h.

| Structure (SMILES) | outcome | AC50 |
| --- | --- | --- |
| CCOP(=S)(OCC)Oc1ccc(S(C)=O)cc1 (stereo unspecified) | inactive |  |
| CCCCCCCCC(=O)NCc1ccc(O)c(OC)c1 | inactive |  |
| O=S(=O)(c1ccc(Cl)cc1)c1ccc(Cl)cc1 | inactive |  |
| COP(=S)(OC)Oc1ccc(S(=O)(=O)N(C)C)cc1 | inactive |  |
| CCOC(=O)/C=C(C)/C=C/C[C@@H](C)CCCC(C)C |  | 32.5 µM (active) |
| CC(C)CCCCCCOC(=O)c1ccccc1C(=O)OCCCCCCC(C)C | inactive |  |
| ClC1=C(Cl)[C@]2(Cl)[C@H]3[C@H]([C@H]4C=C[C@H]3C4)[C@@]1(Cl)C2(Cl)Cl | inactive |  |
| BrCCBr | inactive |  |
| Oc1c(I)cc(I)cc1I | inactive |  |
| C(=NC1CCCCC1)=NC1CCCCC1 |  | 11.9 µM (active) |
| CCCCC(CC)CO[N+](=O)[O-] (stereo unspecified) | inactive |  |
| COC(=O)c1sccc1S(=O)(=O)NC(=O)Nc1nc(C)nc(OC)n1 | inactive |  |
| COP(=S)(OC)Oc1c(Cl)cc(C)cc1Cl | inactive |  |
| CCOP(=S)(OCC)SCCS(=O)(=O)CC | inactive |  |
| NC(=S)Nc1ccccc1 | inactive |  |
| COC[C@H](C)N(C(=O)CCl)c1c(C)csc1C | inactive |  |
| Nc1ncc([N+](=O)[O-])s1 | inactive |  |
| COc1cc(OC)nc(NC(=O)NS(=O)(=O)c2ncccc2C(=O)N(C)C)n1 | inactive |  |

| Structure (SMILES) | outcome | AC50 |
| --- | --- | --- |
| CCNc1nc(NC(C)(C)C)nc(SC)n1 | inactive |  |
| Oc1ccc(-c2ccccc2)cc1 | inactive |  |
| CC(=O)C(Cl)C(=O)N(C)C (stereo unspecified) | inactive |  |
| O=C(O)CCC(F)(C(F)(F)F)C(F)(F)F | inactive |  |
| ClC(Cl)=C(Cl)C(Cl)=C(Cl)Cl | inactive |  |
| O=C(OC1CCCCC1)c1ccccc1C(=O)OC1CCCCC1 | inactive |  |
| Nc1ccc(-c2ccc(N)c(Cl)c2)cc1Cl | inactive |  |
| O=Cc1cccc(Oc2ccccc2)c1 | inactive |  |
| CC1(C)Cc2cccc(O)c2O1 | inactive |  |
| CCSC(C)CC1CC(=O)C(C(CC)=NOC/C=C/Cl)=C(O)C1 (stereo unspecified) | inactive |  |
| CC(C)c1ccc(CO)cc1 | inactive |  |
| COP(=S)(OC)Oc1cc(Cl)c(Cl)cc1Cl | inactive |  |
| OCc1ccco1 | inactive |  |
| COP(=S)(OC)Oc1ccc(Sc2ccc(OP(=S)(OC)OC)cc2)cc1 | inactive |  |
| Nc1cccc2ccccc12 | inactive |  |
| O=C(O)C(F)(F)C(F)(F)C(F)(F)C(F)(F)C(F)(F)C(F)(F)C(F)(F)C(F)(F)C(F)(F)C(F)(F)F |  | 5.14 µM (active) and 6.09 µM (active) |
| O=[N+]([O-])c1ccc2c3c(cccc13)CC2 | inactive |  |
| O=C(O)C(F)(F)C(F)(F)C(F)(F)C(F)(F)C(F)(F)C(F)(F)F | inactive |  |
